Consider seven compounds from PubChem BioAssay (NCI).

Each structure is given as a SMILES string. About 83,000 compounds went through this panel and 20% of them were active in at least one assay; those are over-represented in the sample as a whole.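 A percent growth of 40 corresponds to 60% growth inhibition; 0 means no net growth; -100 means all cells died. Active threshold: below 10.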 Values without a mark were called inactive. Active and inactive are the calls of the source.

Some test systems named below: DU-145 prostate; K-562 leukemia; MALME-3M melanoma; MDA-MB-231 breast; RXF 393 renal; SF-268 CNS; SF-295 CNS; SF-539 CNS; UACC-257 melanoma; M14 melanoma; HCT-15 colon; HT29 colon; SNB-75 CNS; SNB-19 CNS; U251 CNS; PC-3 prostate; SK-MEL-5 melanoma; UACC-62 melanoma; LOX IMVI melanoma; SK-MEL-28 melanoma.
Common to all, as to assay: NCI-60 one-dose screen, 48 h (100 = growth as untreated, 0 = no growth, -100 = all killed)
Holding throughout (conditions): 10 µM unless noted

`CC(c1ccc(-n2cccn2)cc1)c1cnc(N2CCc3ccc(C(N)=O)cc3C2)s1` (stereo not given): the growth with DU-145 prostate is 88.2%; with K-562 leukemia it was 30.4%; with MALME-3M melanoma, 72.4%; in the assay on MDA-MB-231 breast, 72.5%; in the assay on RXF 393 renal, 82.2%; with SF-268 CNS, 86%. Besides, the growth with SF-295 CNS was 52.3%; in the assay with SF-539 CNS, 70.7%; with UACC-257 melanoma, 48.7%; in the assay on M14 melanoma, 45.6%; in the assay with HCT-15 colon, 69.3%; in the assay with HT29 colon, 81.3%. In addition, the growth in the assay on SNB-75 CNS is 76.1%; in the assay on SNB-19 CNS, 85.4%; in the assay with U251 CNS it was 78.3%; with PC-3 prostate it was 59.1%; in the assay with SK-MEL-5 melanoma, 18.8%; with UACC-62 melanoma, 57.3%. Moreover, the growth was 66.4% with LOX IMVI melanoma and 81.8% with SK-MEL-28 melanoma.
On to `Cl.Fc1c[c-]c(-c2ccccn2)c(F)c1.[Pt].c1ccc(P(c2ccccc2)C([PH+](c2ccccc2)c2ccccc2)[PH+](c2ccccc2)c2ccccc2)cc1`, for which the growth in the assay on DU-145 prostate is 26.1%; in the assay on K-562 leukemia, 13.6%; in the assay with MALME-3M melanoma, -12.9% (active); with MDA-MB-231 breast, -16% (active); in the assay with RXF 393 renal, 13.3%; in the assay with SF-268 CNS, 26.4%. Also, the growth is 5.14% (active) in the assay with SF-295 CNS; 9.54% (active) in the assay on SF-539 CNS; 6.42% (active) in the assay with UACC-257 melanoma; 18.7% with M14 melanoma; 56.1% with HCT-15 colon; 11.8% in the assay on HT29 colon. The growth in the assay with SNB-75 CNS was 7.77% (active); in the assay on SNB-19 CNS it was 27.1%; with U251 CNS, 16.4%; in the assay on PC-3 prostate it was 7.49% (active); with SK-MEL-5 melanoma, -91% (active); with UACC-62 melanoma, 23.2%. Further, the growth with LOX IMVI melanoma is 11.7%; with SK-MEL-28 melanoma, 34.4%.
Take `O=C(NCCOCCOCCNc1cccc2c1C(=O)N(C1CCCNC1=O)C2=O)c1cc2c(o1)C(=O)c1ccccc1C2=O` (stereo not given): the growth in the assay with DU-145 prostate was -90.8% (active); in the assay on K-562 leukemia, 9.04% (active); in the assay on MALME-3M melanoma, -94.9% (active); with MDA-MB-231 breast, -2.54% (active); in the assay on RXF 393 renal, -35.4% (active); in the assay on SF-268 CNS it was -9.46% (active). For the same compound, the growth in the assay on SF-295 CNS is -91.9% (active); in the assay with SF-539 CNS, -86.2% (active); in the assay with UACC-257 melanoma, -84.1% (active); in the assay with M14 melanoma it was -52.7% (active); in the assay with HCT-15 colon, -65.3% (active); with HT29 colon, 2.43% (active). Besides, the growth is -98.3% (active) in the assay with SNB-75 CNS; 3.8% (active) in the assay with SNB-19 CNS; -36.4% (active) in the assay on U251 CNS; 4.67% (active) in the assay on PC-3 prostate; -98.7% (active) in the assay on SK-MEL-5 melanoma; -81.7% (active) with UACC-62 melanoma. The growth with LOX IMVI melanoma was -59% (active); with SK-MEL-28 melanoma it was -28.6% (active).
`CCCCN1CCN(c2ccc3nc(-c4ccc5nc(-c6ccc(OCC)c(OCC)c6)[nH]c5c4)[nH]c3c2)CC1`: the growth is -86.2% (active) in the assay on DU-145 prostate; -37.1% (active) in the assay with K-562 leukemia; 9.35% (active) with MALME-3M melanoma; -81.2% (active) in the assay with MDA-MB-231 breast; -96.3% (active) in the assay on RXF 393 renal; 51.6% with SF-268 CNS. In addition, the growth in the assay on SF-295 CNS is -67.8% (active); with SF-539 CNS, -93.7% (active); in the assay on UACC-257 melanoma it was 29%; with M14 melanoma, -28% (active); in the assay on HCT-15 colon it was -30.4% (active); in the assay with HT29 colon, -20.8% (active). The growth was 24.1% in the assay on SNB-75 CNS; -28.8% (active) in the assay on SNB-19 CNS; -61.4% (active) in the assay with U251 CNS; -49.1% (active) with PC-3 prostate; 8.19% (active) in the assay with SK-MEL-5 melanoma; 17.7% in the assay on UACC-62 melanoma. In addition, the growth was -81.9% (active) in the assay on LOX IMVI melanoma and 45.8% with SK-MEL-28 melanoma.
`CCOc1ccc2nc(-c3cccc(OCC(=O)NC(C)C)c3)nc(Nc3ccc(-c4cn[nH]c4)cc3)c2c1`: the growth was 4.3% (active) in the assay with DU-145 prostate; -17.1% (active) in the assay with K-562 leukemia; -66% (active) in the assay on MALME-3M melanoma; 2.7% (active) in the assay with MDA-MB-231 breast; -43.7% (active) in the assay with RXF 393 renal; 12.6% in the assay with SF-268 CNS. Further, the growth was -47.4% (active) in the assay with SF-295 CNS; -79.6% (active) in the assay on SF-539 CNS; -53.7% (active) in the assay with UACC-257 melanoma; 11.6% in the assay on M14 melanoma; 30.8% with HCT-15 colon; -27.6% (active) in the assay on HT29 colon. Moreover, the growth is -62% (active) with SNB-75 CNS; 19.4% with SNB-19 CNS; -33.8% (active) with U251 CNS; 0.124% (active) in the assay on PC-3 prostate; -81.1% (active) in the assay with SK-MEL-5 melanoma; -6.26% (active) in the assay with UACC-62 melanoma. Moreover, the growth in the assay with LOX IMVI melanoma was -10.8% (active); with SK-MEL-28 melanoma it was -71.4% (active).
For `CCCN1CCN(c2ccc3nc(-c4ccc5nc(-c6ccc(OCC)c(OCC)c6)[nH]c5c4)[nH]c3c2)CC1`, the growth in the assay on DU-145 prostate was -64.1% (active); with K-562 leukemia it was -5.53% (active); with MALME-3M melanoma, -82.4% (active); in the assay with MDA-MB-231 breast, -80.2% (active); in the assay on RXF 393 renal it was -92.3% (active); in the assay on SF-268 CNS, 15.8%. Also, the growth in the assay with SF-295 CNS is -63.2% (active); with SF-539 CNS, -87.9% (active); in the assay with UACC-257 melanoma, -29.7% (active); in the assay with M14 melanoma it was -65.7% (active); in the assay with HCT-15 colon, 5.97% (active); with HT29 colon, -31.3% (active). Moreover, the growth in the assay with SNB-75 CNS is -77.9% (active); in the assay with SNB-19 CNS, -39.7% (active); in the assay with U251 CNS it was -71.9% (active); with PC-3 prostate, -40.6% (active); in the assay on SK-MEL-5 melanoma it was -93.9% (active); in the assay on UACC-62 melanoma, -85% (active). The growth with LOX IMVI melanoma was -84.3% (active); with SK-MEL-28 melanoma it was -86.6% (active).
On to `CCOC(=O)c1ccc(NC(=O)CCCN(CC)CC)cc1`, for which the growth in the assay with DU-145 prostate was 105%; in the assay with K-562 leukemia, 97.7%; in the assay with MALME-3M melanoma, 98.5%; with MDA-MB-231 breast, 114%; in the assay on RXF 393 renal, 130%; in the assay on SF-268 CNS it was 104%. Also, the growth was 103% in the assay with SF-295 CNS; 103% with SF-539 CNS; 108% with UACC-257 melanoma; 91.3% in the assay on M14 melanoma; 105% with HCT-15 colon; 88.6% with HT29 colon. In addition, the growth was 106% in the assay with SNB-75 CNS; 111% in the assay with SNB-19 CNS; 98.2% with U251 CNS; 78.3% in the assay with PC-3 prostate; 110% with SK-MEL-5 melanoma; 104% in the assay on UACC-62 melanoma. The growth in the assay on LOX IMVI melanoma is 97.7%; in the assay on SK-MEL-28 melanoma it was 109%.
